Results as given in the supplement of paper PMC6897291.

System: RIVA
Experiment: growth inhibition by drug plus 177Lu-lilotomab satetraxetan (1 - RLU/untreated control) (fraction); higher = stronger inhibition
Details: 10 nM; time (day): 6; 177Lu-lilotomab satetraxetan 0.5 ug/ml
Outline: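 With or without 18 h pretreatment by a radiolabelled anti-CD37 antibody conjugate (~600 MBq/mg; 0.5 µg/ml RIVA, 1 µg/ml U-2932), RIVA and U-2932 cells were washed and plated at 3,000 cells/well. Pre-printed compound doses were 10/100 nM for RIVA and 10/1,000 nM for U-2932. Growth inhibition uses RealTime-Glo RLU relative to the untreated no-drug wells. The calculation is 1 − RLU/mean of 48 such wells per plate, with reads daily from day 3 after 1 h at 37°C.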

Structure (SMILES)	growth inhibition by drug plus 177Lu-lilotomab satetraxetan
CNCc1ccc(-c2[nH]c3cc(F)cc4c3c2CCNC4=O)cc1	0.578
O=C(O)c1ccc(-c2c[nH]c3ncc(-c4ccccc4)cc23)cc1C1CCCC1	0.565
CC(=O)c1c(C)c2cnc(Nc3ccc(N4CCNCC4)cn3)nc2n(C2CCCC2)c1=O	0.545
CCN(CC)CCCCNc1ncc2cc(-c3cc(OC)cc(OC)c3)c(NC(=O)NC(C)(C)C)nc2n1	0.597
CCC(C)(C)C(=O)O[C@H]1C[C@@H](C)C=C2C=C[C@H](C)[C@H](CC[C@@H]3C[C@@H](O)CC(=O)O3)[C@H]21 [Simvastatin (Zocor)]	0.582
CC[C@H](Nc1ncnc2[nH]cnc12)c1nc2cccc(F)c2c(=O)n1-c1ccccc1	0.5
CC(C=CC(=O)NO)=CC(C)C(=O)c1ccc(N(C)C)cc1 (stereo not drawn) [Trichostatin A (TSA)]	0.561
COc1ccc2c3n(c(=NC(=O)c4cccnc4)nc2c1OC)CCN3	0.569
NC(=O)c1ccc(-c2nc(-c3ccccn3)c(-c3ccc4c(c3)OCO4)[nH]2)cc1	0.63
CNC(=O)c1cc(Oc2ccc(NC(=O)Nc3ccc(Cl)c(C(F)(F)F)c3)c(F)c2)ccn1 [Regorafenib (BAY 73-4506)]	0.733
Cc1cnc(Nc2ccc(OCCN3CCCC3)cc2)nc1Nc1cccc(S(=O)(=O)NC(C)(C)C)c1	0.492
CCOc1ccc(Nc2nc(-c3c(C)nc4ccccn34)cs2)cc1	0.62
CC(C)C[C@H](NC(=O)[C@H](Cc1ccccc1)NC(=O)c1cnccn1)B(O)O [Bortezomib (Velcade)]	0.98
